Laboratory results from PubChem BioAssay (NCI).
This is part of a sample that, as a whole, favours compounds with a hit. Of some 83,000 tested, about 20% had one in any assay.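 Step 1: grow cells in 96-well plates. Step 2: add test compound at a single concentration. Step 3: incubate 48 h. Step 4: record percent growth.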 Values without a mark were called inactive. Active and inactive are the calls of the source. How the source made its calls: active means growth percent below 10; inactive means the rest.

Experiments:
Assay in all cases: NCI-60 one-dose screen, 48 h (100 = growth as untreated, 0 = no growth, -100 = all killed)
Details in all cases: 10 µM unless noted
SK-MEL-2 melanoma = tested on: SK-MEL-2 melanoma
EKVX NSCLC = tested on: EKVX NSCLC
SN12C renal = tested on: SN12C renal
UO-31 renal = tested on: UO-31 renal
TK-10 renal = tested on: TK-10 renal
ACHN renal = tested on: ACHN renal
CAKI-1 renal = tested on: CAKI-1 renal
A498 renal = tested on: A498 renal
CCRF-CEM leukemia = tested on: CCRF-CEM leukemia
MOLT-4 leukemia = tested on: MOLT-4 leukemia

SMILES	growth (SK-MEL-2 melanoma)	growth (EKVX NSCLC)	growth (SN12C renal)	growth (UO-31 renal)	growth (TK-10 renal)	growth (ACHN renal)	growth (CAKI-1 renal)	growth (A498 renal)	growth (CCRF-CEM leukemia)	growth (MOLT-4 leukemia)
COc1cc(/C=C2\C(=O)N(CCCOc3cc(O)c4c(=O)cc(-c5ccccc5)oc4c3)c3ccccc32)cc(OC)c1O	81.1%	88.4%	91.3%	61.9%	87%	93.3%	85.2%	91.7%	70.2%	64.7%
Cn1cc(-c2csc(-c3cn(C)c4ccccc34)n2)c2cnccc21	107%	16.8%	67.8%	-48.1% (active)	66.7%	-61.4% (active)	-6.15% (active)	85.2%	0.781% (active)	5.42% (active)
CC(C)CCC[C@@H](C)[C@H]1CC[C@H]2[C@@H]3CC=C4c5sc(Nc6cc(C(F)(F)F)cc(C(F)(F)F)c6)nc5CC[C@]4(C)[C@H]3CC[C@]12C	124%	97%	92.3%	73.4%	119%	106%	85.6%	123%	107%	103%
N#CSc1c[nH]c2ccc(/C=C/C(=O)/C=C(O)/C=C/c3ccc4[nH]cc(SC#N)c4c3)cc12	34.2%	28.8%	18.4%	-40.1% (active)	8.11% (active)	0.691% (active)	11.9%	90.5%	2.04% (active)	-28.2% (active)
CNC(=O)c1cc(Oc2ccc3c(c2)sc2nc(-c4cc(C(F)(F)F)cc(C(F)(F)F)c4)cn23)ccn1	56.8%	45.1%	60.2%	61.7%	36%	50.3%	51.1%	42.5%	64.1%	45.3%
O=CCCCOCc1ccccc1	104%	95.6%	98.8%	95%	97.7%	101%	98.1%	85.8%	104%	103%
CC1(C)CC[C@]23CC[C@]4(C)[C@H](CC[C@@H]5[C@@]6(C)CCNCC(C)(C)[C@@H]6CC[C@]54C)[C@H]2[C@H]1OC3	99.1%	109%	89.6%	99.5%	108%	106%	93.9%	117%	70.8%	58.7%
COc1ccccc1/C=C/C(=O)Nc1ccc(F)cc1	99.1%	73.2%	111%	87.6%	128%	101%	90.7%	102%	97.6%	88.1%
O=C(OCc1ccc2c(Cl)cc(Cl)c(O)c2n1)N1CCN(C(=O)c2cc3ccccc3[nH]2)CC1	27.2%	23.5%	28.1%	4.4% (active)	42.6%	11.6%	17.1%	14.2%	21%	20.5%
O=c1oc2ccccc2cc1-c1nn(-c2ccccc2)cc1-c1nn[nH]n1	104%	99.4%	96.2%	78.4%	101%	99.9%	87.6%	95.1%	104%	99%
CNC(=O)Nc1ccc(-c2ccc3ncnc(Nc4cccc(Cl)c4)c3c2)cc1	65.9%	2% (active)	62.3%	46.5%	-3.72% (active)	34.2%	32.1%	-8.06% (active)	44.5%	36.7%
CCCOC(=O)Nc1nc2ccc(SCC)cc2s1	76.2%	94.3%	89.6%	90.7%	84.9%	107%	79.8%	70.7%	72.1%	72.9%
COc1ccc(C(=O)C/C(=C\c2ccc(O)c(OC)c2)C(=O)NN)cc1	90.8%	94%	89%	67.9%	111%	85.4%	77.9%	105%	73.8%	87.5%
COc1ccc(Nc2ncc(C#N)c(NCCCNC(=O)C3CCC3)n2)cc1	80.6%	87.3%	35.3%	11.1%	41.4%	48.1%	26.3%	52.8%	45.5%	34.7%
CCN(CCNc1ccc(C)c2sc3cc(Cl)ccc3c(=O)c12)CC(C)(C)O	56.6%	82%	71.5%	50.5%	75.7%	69.3%	55.8%	75.5%	79.5%	70.5%
FC(F)(F)c1[nH]ncc1-c1nc2ccc3[nH]ncc3c2c2c1CCCC2	-18.4% (active)	3.77% (active)	12.5%	-26.8% (active)	1.15% (active)	5.04% (active)	9.85% (active)	-60.5% (active)	6.43% (active)	-30% (active)
Cc1cc(Cl)nc(N2CCN(CCNc3ccnc4cc(Cl)ccc34)CC2)n1	61.1%	44.8%	71.2%	32.4%	48.2%	58.2%	44.6%	42.4%	63.1%	32.6%
N#Cc1c(-c2ccc(Br)cc2)nc2c(N=Nc3ccc(S(N)(=O)=O)cc3)c(N)nn2c1N	43.4%	71.1%	45.6%	59.5%	73.2%	71.1%	52.5%	65%	-4.46% (active)	1.59% (active)
COc1ccc(/C=C2\CN(C(=O)C(Cl)Cl)C/C(=C\c3ccc(OC)c(OC)c3)C2=O)cc1OC	14.9%	8.31% (active)	-60.6% (active)	-99% (active)	22%	-82.7% (active)	-17.2% (active)	-48.2% (active)	12%	5.43% (active)
C=CN(C(=O)N1CCN(c2cc3c(cc2F)c(=O)c(C(=O)O)cn3C2CC2)CC1)c1nc(-c2ccc(Cl)cc2)cs1	86.5%	81.8%	54.5%	55.9%	83.6%	70.5%	2.83% (active)	56%	33.5%	58.2%
Cc1cccc(N2C(=O)/C(=C/C(Cl)=C/c3ccc([N+](=O)[O-])cc3)SC2=S)c1C	64%	-3.56% (active)	-13.4% (active)	-72.6% (active)	-9.69% (active)	-84.1% (active)	35.7%	61.1%	3.24% (active)	5.73% (active)
Cn1c(=O)[nH]c(=O)c2nc3c(nc21)-c1ccccc1C3=O	103%	95%	96.6%	83.8%	102%	94.2%	89.9%	95.2%	106%	105%
Cc1cn(C)cn1	103%	105%	105%	82.5%	95.9%	108%	88.7%	114%	97.3%	105%
COC1C(O)CC(OC2CC(OC3CC(O[C@@H]4C(=O)c5c(cc6cc(OC7CC(OC8CC(O)C(O)C(C)O8)C(O)C(C)O7)c(C)c(O)c6c5O)CC4[C@H](OC)[C@@H](O)C(C)=O)OC(C)C3O)OC(C)C2O)OC1C (stereo not given in full)	-37.7% (active)	19.8%	17%	0.176% (active)	-1.06% (active)	0.949% (active)	29.3%	-78.8% (active)	16.6%	-2.23% (active)
CCOC(=O)C1=C(CC(O)c2ccc(OC)cc2OC)NC(=O)NC1c1ccccc1 (stereo not given)	120%	105%	105%	95.8%	120%	109%	92.2%	122%	95.3%	17.2%
COC(=O)c1c2c(c(C)[n+]([O-])c1C)C(=O)C(NCc1ccccc1)=CC2=O	23.6%	34%	2.86% (active)	42.1%	113%	35.4%	22.3%	98.6%	21.9%	16.4%
Cc1ccc(C)c2c1sc1nc(N3CCOCC3)c(C#N)c(=O)n12	110%	80.2%	104%	74.9%	154%	105%	105%	75.7%	83.1%	110%
